We go through 16 compounds from PubChem BioAssay.

Test [1] has as its target Alpha-bungarotoxin (Bungarus multicinctus) (UniProt P60615). Put plainly: compounds binding labelled alpha-BTX control protein – biochemical, small-molecule microarray, Alexa647 label, 635/667 nm fluorescence, artefact control for SMM control protein annotation, profiling panel (AID 1117). The following applies: alpha-BTX-A647 binding fluorescence, higher = more signal.
In test [2] the target is E3 ubiquitin-protein ligase XIAP (Homo sapiens) (UniProt P98170). Description: small molecules binding XIAP protein – biophysical, small-molecule microarray, fluorescence 635 nm, primary screen (AID 1181).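 Note: score merges 667 nm emission and signal to noise over triplicate slides.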 The following applies: higher = more signal.
Sequence of E3 ubiquitin-protein ligase XIAP (Homo sapiens) (P98170 whole entry, looked up, the tested form may be a part): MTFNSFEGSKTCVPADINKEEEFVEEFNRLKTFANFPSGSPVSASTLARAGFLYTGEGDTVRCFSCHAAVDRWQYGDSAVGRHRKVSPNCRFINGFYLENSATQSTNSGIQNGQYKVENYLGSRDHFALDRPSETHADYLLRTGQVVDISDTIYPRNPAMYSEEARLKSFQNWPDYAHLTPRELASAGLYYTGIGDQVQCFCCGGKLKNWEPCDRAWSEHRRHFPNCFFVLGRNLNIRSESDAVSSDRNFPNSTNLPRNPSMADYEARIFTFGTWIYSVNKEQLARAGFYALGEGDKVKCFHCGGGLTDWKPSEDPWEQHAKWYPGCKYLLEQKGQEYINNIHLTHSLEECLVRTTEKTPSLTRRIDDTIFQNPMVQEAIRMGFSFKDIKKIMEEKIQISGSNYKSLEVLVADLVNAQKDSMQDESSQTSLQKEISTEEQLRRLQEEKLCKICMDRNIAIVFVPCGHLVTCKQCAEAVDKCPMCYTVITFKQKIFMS
The test system of test [3] is XIP peptide (Xip251-270) binding. Description: XIP fragment 251-270 binding compounds – biochemical, small-molecule microarray, fluorescence 635/667 nm, 0.1 µg/mL protein, primary screen (AID 1182). The following applies: fluorescent protein binding, 635 nm, higher = more signal, called active from +8 up or from −8 down.
A further test has as its system XIP peptide (Xip251-270). Description: compounds binding XIP fragment 251-270 – biochemical, small-molecule microarray, fluorescence 635/667 nm, 0.5 µg/mL protein, primary screen (AID 1183). The following applies: fluorescence 635 nm, higher = more signal.
A short description of test [4]: blood-stage malaria parasite viability loss – strain 3D7, DAPI fluorescence, 100 nL, primary screen (AID 1184).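 Note: parasites grown inside human red blood cells in medium with human serum.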 The following applies: P. falciparum 3D7 growth, 3 d, higher = more signal.
Test [5] addresses Homeobox protein Hox-A13 (Mus musculus) (UniProt Q62424). Description: disruptors of Hoxa13 oligonucleotide interaction – biochemical, fluorescence polarization, labeled oligonucleotide, primary screen (AID 1185). The following applies: Hoxa13:DNA binding, 15 min, higher = more signal, called active from +8 up or from −8 down. In general terms: Polarisation of emitted light reports the rotation of a fluorescent probe.

Test [6] is described as follows: blockers of DNA damage checkpoint Chk1 activation – imaging, HeLa, hydroxyurea, phospho-Chk1 antibody, percent positive cells, primary screen (AID 1186). The following applies: hydroxyurea-induced phospho-Chk1 immunofluorescence imaging, higher = more signal.
Test [7] in a line: blockers of DNA damage checkpoint Chk1 activation – imaging, HeLa, hydroxyurea, phospho-Chk1 nuclear intensity, primary screen (AID 1187). The following applies: hydroxyurea-induced phospho-Chk1 immunofluorescence imaging, higher = more signal.

Structures are written as SMILES. Activity calls are given as the source filed them. Unless noted, the rule behind the calls is not given here.

Sequence of Alpha-bungarotoxin (Bungarus multicinctus) (P60615 whole entry, looked up): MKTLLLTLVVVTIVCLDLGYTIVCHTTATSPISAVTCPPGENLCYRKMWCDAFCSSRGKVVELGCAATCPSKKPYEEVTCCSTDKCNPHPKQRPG
Sequence of Homeobox protein Hox-A13 (Mus musculus) (Q62424 whole entry, looked up): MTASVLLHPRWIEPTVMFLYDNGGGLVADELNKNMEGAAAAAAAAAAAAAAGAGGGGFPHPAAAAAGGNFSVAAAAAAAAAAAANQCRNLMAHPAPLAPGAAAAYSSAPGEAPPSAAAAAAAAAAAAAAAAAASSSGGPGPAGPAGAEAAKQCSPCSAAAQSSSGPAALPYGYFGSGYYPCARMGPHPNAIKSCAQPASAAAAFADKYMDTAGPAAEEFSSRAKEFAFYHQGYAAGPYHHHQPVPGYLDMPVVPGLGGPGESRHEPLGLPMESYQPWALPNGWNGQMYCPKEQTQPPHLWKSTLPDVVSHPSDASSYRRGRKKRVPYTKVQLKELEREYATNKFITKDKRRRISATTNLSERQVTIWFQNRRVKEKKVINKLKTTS

On to `COCCOC(=O)N1C(=O)[C@@]2(c3cc(C#CCNC(N)=O)ccc31)[C@H](c1ccccc1OCCO)N1[C@H](c3ccccc3)[C@H](c3ccccc3)OC(=O)[C@H]1[C@@H]2C(=O)Nc1nc2ccccc2s1`, for which the composite z-score in test [1] was 2.51; in test [2] it was 0.396; in test [3], -0.377 (inactive); in the test on XIP peptide (Xip251-270) it was 0.501. The z-score in test [4] was -1.89; in test [5], 1.57 (inactive); in test [6], -0.298 (inactive); in test [7], -0.154 (inactive).
Take `C=C(C(=O)CC[C@H](OC(C)=O)c1ccc(CO)o1)C(C)C`: the composite z-score in test [1] was -0.292; in test [2] it was 0.0028; in test [3] it was 2.48 (inactive); with XIP peptide (Xip251-270), -0.365. The z-score in test [4] was -2.1; in test [5], -2.79 (inactive); in test [6] it was -0.17 (inactive); in test [7], -0.428 (inactive).
On to `O=c1n(-c2ccccc2)c(=O)n2n1CC(COc1ccccc1)=C1[C@@H](CCc3ccccc3)OB(O)C[C@@H]12`, for which the composite z-score in test [1] is 1.17; in test [2] it was -0.144; in test [3] it was 1.45 (inactive); with XIP peptide (Xip251-270) it was -0.0257. Besides, the z-score in test [4] was -1.02; in test [5], -6.66 (inactive); in test [6], -0.337 (inactive); in test [7] it was -0.175 (inactive).
`CO[C@H]1O[C@H](CO)[C@@H](OC(=O)Nc2ccccc2)[C@H](OC(=O)Nc2ccccc2-c2ccccc2)[C@@H]1OC(=O)Nc1ccccc1-c1ccccc1`: the composite z-score is 2.77 in test [1], -0.0988 in test [2], 1.7 (inactive) in test [3] and 0.868 with XIP peptide (Xip251-270). Moreover, the z-score was -2.3 in test [4], -1.96 (inactive) in test [5], -0.515 (inactive) in test [6] and -0.367 (inactive) in test [7].
Turning to `COC(=O)C(CC#Cc1ccc2c(c1)[C@]1(C(=O)N2)[C@H](c2ccccc2OCCO)N2[C@H](c3ccccc3)[C@H](c3ccccc3)OC(=O)[C@H]2[C@@H]1C(=O)N1CCCCCCC1)C(=O)OC`, the composite z-score in test [1] was 3.89; in test [2], 1.72; in test [3], 6.51 (inactive); with XIP peptide (Xip251-270) it was 0.937. Further, the z-score is -2.2 in test [4], 3.62 (inactive) in test [5], 0.114 (inactive) in test [6] and 0.72 (inactive) in test [7].
`O=C(NCC(F)(F)F)[C@@H]1c2ccccc2C(=O)N(C2Cc3ccccc3C2)[C@H]1c1ccc(CO)cc1`: the composite z-score was -1.22 in test [1], -0.22 in test [2], -0.729 (inactive) in test [3] and -1.33 in the test on XIP peptide (Xip251-270). Also, the z-score in test [4] is 0.824; in test [5], -1.6 (inactive); in test [6], -0.606 (inactive); in test [7] it was -0.842 (inactive).
For the compound `C=C(C(=O)CC[C@@H](OC(C)=O)c1ccccc1OCCO)C(C)C`, the composite z-score in test [1] is -0.175; in test [2], -0.0163; in test [3], 0.888 (inactive); in the test on XIP peptide (Xip251-270) it was 0.565. For the same compound, the z-score in test [4] is -1.59; in test [5] it was -1.92 (inactive); in test [6] it was -0.345 (inactive); in test [7], -0.171 (inactive).
As to `NCCCCCNC(=O)[C@H]1C[C@H]2C(=O)NCC(=O)N2[C@H]1c1ccc(O)cc1`, the composite z-score in test [1] was 2.71; in test [2], -0.0918; in test [3], 1.28 (inactive); with XIP peptide (Xip251-270), 0.57. Further, the z-score was -0.223 in test [4], -0.587 (inactive) in test [5], 0.637 (inactive) in test [6] and 0.791 (inactive) in test [7].
With `[N-]=[N+]=NCc1ccccc1C[C@]1(C(=O)NCc2ccccc2)N=C(c2ccc(OCCCO)cc2)O[C@H]1c1ccccc1`, the composite z-score is 1.22 in test [1], 0.191 in test [2], 0.279 (inactive) in test [3] and -0.172 with XIP peptide (Xip251-270). The z-score in test [4] was -2.32; in test [5], 1.43 (inactive); in test [6], -0.901 (inactive); in test [7], -0.877 (inactive).
With `C=CCC(OC(C)=O)[C@@H]1[C@@H](N(Cc2cccc3ccccc23)C(=O)Cc2ccc(OC)cc2)c2cc(OCCCO)ccc2N1C(=O)Cc1ccc(OC)cc1` (stereo partly drawn), the composite z-score in test [1] is 0.476; in test [2] it was 0.183; in test [3], -0.203 (inactive); in the test with XIP peptide (Xip251-270) it was -0.665. Also, the z-score is -2.1 in test [4], -2.18 (inactive) in test [5], 0.162 (inactive) in test [6] and 0.268 (inactive) in test [7].
Regarding `CC(C)C(=C=CC[C@@H](O)c1ccc(CO)o1)CCO`, the composite z-score in test [1] was 0.205; in test [2], -0.0036; in test [3], 0.676 (inactive); in the test with XIP peptide (Xip251-270) it was -0.514. In addition, the z-score in test [4] is -0.0113; in test [5], -3.45 (inactive); in test [6], -0.969 (inactive); in test [7], -0.763 (inactive).
Consider `CO[C@H]1O[C@H](CO)[C@@H](OC(=O)Nc2ccccc2)[C@H](OC(=O)Nc2ccc3c(c2)OCO3)[C@H]1OC(=O)Nc1ccc2c(c1)OCO2`, for which the composite z-score in test [1] was 0.485; in test [2], 0.137; in test [3], 1.04 (inactive); in the test on XIP peptide (Xip251-270) it was 0.846. For the same compound, the z-score was -2.2 in test [4], -7.83 (inactive) in test [5], -0.935 (inactive) in test [6] and -0.967 (inactive) in test [7].
Regarding `COc1ccc([Si](C)(C)[C@H]2[C@H](CC(=O)N(CCO)Cc3ccccc3)O[C@@]3(C(=O)N(Cc4ccc(N5CCOC5=O)cc4)c4ccccc43)[C@@H]2C)cc1`, the composite z-score is 1.02 in test [1], 0.144 in test [2], 1.01 (inactive) in test [3] and 0.631 in the test with XIP peptide (Xip251-270). The z-score in test [4] is -1.04; in test [5], -1.48 (inactive); in test [6], -0.0614 (inactive); in test [7], 0.0752 (inactive).
In the case of `CCCCCN1CC=CC23O[C@@H]4/C=C\CCC(C)OC(=O)C4[C@H]2C(=O)N(CCO)[C@@H]3C1=O` (stereo partly drawn), the composite z-score is -1.7 in test [1], 0.272 in test [2], 0.642 (inactive) in test [3] and -0.927 with XIP peptide (Xip251-270). For the same compound, the z-score was -1.41 in test [4], -3.89 (inactive) in test [5], -0.174 (inactive) in test [6] and 0.125 (inactive) in test [7].
Consider `C=C(CCCC)/C(=C/C[C@@H](OC(=O)c1ccncc1)c1ccc(OCCO)cc1)c1cnc2ccccc2c1`, for which the composite z-score was 3.3 in test [1], -0.035 in test [2], 0.384 (inactive) in test [3] and 0.697 in the test on XIP peptide (Xip251-270). The z-score in test [4] was -2.84; in test [5] it was -2.35 (inactive); in test [6], -0.191 (inactive); in test [7], -0.181 (inactive).
Take `Cc1ccc(N2C(=O)c3ccccc3[C@](C)(C(=O)NCC(F)(F)F)[C@@H]2c2ccc(CO)cc2)nc1`: the composite z-score is -1.58 in test [1], 0.0506 in test [2], -0.0838 (inactive) in test [3] and -0.964 in the test with XIP peptide (Xip251-270). Moreover, the z-score in test [4] is -1.36; in test [5], -1.16 (inactive); in test [6], -0.326 (inactive); in test [7], -0.277 (inactive).
